# Measured values from ChEMBL document CHEMBL4513149, “CO-ADD screening of MMV (CH) - MMV compounds” (2021).
# Measured potencies and affinities stand elsewhere.
# Columns and labels:
# Klebsiella pneumoniae = conditions: Concentration 20 uM; ASSAY_TEST Inhibition of Bacterial Growth; detection method Absorption (OD600); MEDIA CAMHB; plate type 384well; NBS; CORNING #3640; time 18 hr
# Candida albicans = conditions: 20 µM
# Cryptococcus neoformans = conditions: Concentration 20 uM; ASSAY_TEST Inhibition of Fungal Growth; detection method Resazurin; Absorption (OD600-OD570); plate type 384well; NBS; CORNING #3640
SMILES,Inhibition (Klebsiella pneumoniae) [%],Inhibition (Candida albicans) [%],Inhibition (Cryptococcus neoformans) [%]
COc1ccc(-c2cnc3cnc(-c4cccc(OC(C)C)c4)cn23)cc1,4.82,11.6,-13.72
CN(C)c1cc(NC(=O)Nc2ccccc2)c2ccccc2n1,-9.89,5.61,-2.57
CCOc1ccc2cc(-c3nn(CC4CCN(C)CC4)c4ncnc(N)c34)ccc2c1.Cl,14.21,4.38,-9.79
Clc1ccc(Cl)c(CO[C@H]2CCCC[C@@H]2n2ccnc2)c1,15.52,2.99,2.84
O=[N+]([O-])c1cn2c(n1)OC[C@@H](OCc1ccc(OC(F)(F)F)cc1)C2 [PRETOMANID],14.31,4.06,-5.11
COc1ccc(-c2cc(NC(=O)c3ccc(F)cc3Cl)ccc2OC)cc1,14.44,5.2,8.48
COc1ccccc1C(C)NCC(=O)Nc1cc(C(F)(F)F)ccc1Cl (stereo not drawn),14.48,1.66,-4.09
O=C(Nc1c(O)cccc1-c1nc2c(C(=O)O)cccc2o1)c1cc(-c2ccccc2)on1,-9.4,3.49,-10.86
CC1=NN(c2nc3ccccc3s2)C(=O)C1Cc1cccc2ccccc12 (stereo not drawn),10.99,19.6,-5.86
O=C(NC1CCCCC1)N1CCN(Cc2ccc3c(c2)OCO3)CC1,10.77,0.64,-16.64
COc1cc(CN2CCC3(C=Cc4ccccc43)CC2)cc2c1OCO2,-1.15,-0.19,-8.59
Cc1ccccc1C(=O)N1N=C(Nc2ccccc2)SC1(C)C,6.87,4,-7.29
C[C@H](c1ccc2c(c1)CCCC2)N(C)c1ncc2c(N)nc(N)nc2n1,18.37,3.88,-9.74
Cc1cc(Cl)c(S(=O)(=O)N2CCCC2)cc1OCC(=O)NC1CCCCC1,2.55,9.11,-9.39
Cc1ccc(NC(=O)c2nc[nH]c2C(=O)Nc2nc3ccccc3[nH]2)c(C)c1,13.9,23.3,-8.94
Cc1ccc(-c2nc(CN(Cc3ccccn3)C(C)C)cs2)o1,14.74,5.03,-5.74
CCCn1c(CNc2ccccc2O)nc2ccccc21,12.8,-0.42,-15.95
Cc1cc(Cl)ccc1NC(=O)CCc1ccc(S(=O)(=O)NCC(C)C)cc1,8.81,1.81,-9.04
O=C(N[C@H](Cc1ccccc1)C(=O)Nc1ccccc1N1CCOCC1)c1cccs1,11.64,3.1,-4.85
Cc1ccc2nc(Cl)c(CNCc3cccs3)cc2c1,1.61,2.37,-15.9
O=C(Nc1ccnc(-c2cccnc2)n1)c1cc(C(F)(F)F)cc(C(F)(F)F)c1,14.57,1.91,-5.46
